Measurements as given in the antibiotic and cytotoxicity screens of Wong et al. (2023).
Among all 39,000 compounds or so, about 1,500 (3.8%) were called active. For the sample, actives were picked, then their nearest neighbours and some compounds at random.

system: HSkMC (human skeletal muscle cells); experiment: cytotoxicity call (relative viability < 0.9); conditions: 10 µM

Row | Structure (SMILES) | cytotoxicity call
1 | COc1ccccc1C#Cc1ccc2c(c1)O[C@@H](CN(C)Cc1cccnc1)[C@H](C)CN([C@H](C)CO)S2(=O)=O | active
2 | C[C@@H]1CN([C@@H](C)CO)C(=O)c2cccc(NC(=O)Nc3ccc(F)cc3)c2O[C@H]1CN(C)CC1CCCCC1 | inactive
3 | C[C@H](CO)N1C[C@H](C)[C@@H](CN(C)Cc2ccc(Oc3ccccc3)cc2)Oc2ccc(NC(=O)Nc3ccc(C(F)(F)F)cc3)cc2C1=O | active
4 | Cc1noc(C)c1S(=O)(=O)Nc1ccc2c(c1)CC(=O)N([C@@H](C)CO)C[C@@H](C)[C@H](CN(C)Cc1ccc(-c3ccccc3)cc1)O2 | active
5 | COc1ccc(cc1)CN1C[C@]2(CCN(CC2)C(=O)Nc2cccc(c2)F)c2c([nH]c3cc(ccc23)OC)[C@@H]1CO | inactive
6 | CCC(=O)OCN1C(=O)C=CC1=O | inactive
7 | C[C@@H]1CN([C@@H](C)CO)C(=O)c2cc(NC(=O)Nc3ccc(C(F)(F)F)cc3)ccc2O[C@@H]1CN(C)Cc1ccccc1 | active
8 | COc1cccc(S(=O)(=O)Nc2ccc3c(c2)OC[C@@H](C)N(C(=O)Cc2cccnc2)C[C@H](C)[C@@H](OC)CN(C)C3=O)c1 | inactive
9 | C[C@H]1CCCCO[C@H](CN(C)Cc2ccc(Cl)c(Cl)c2)[C@@H](C)CN([C@@H](C)CO)C(=O)c2cc(NC(=O)CCC(F)(F)F)ccc2O1 | inactive
10 | C[C@@H]1CCCCO[C@H](CN(C)C(=O)Cc2ccccc2)[C@@H](C)CN([C@@H](C)CO)C(=O)c2cc(NC(=O)Nc3ccc(C(F)(F)F)cc3)ccc2O1 | inactive
11 | C[C@H](O)[C@H](O)[C@@H](O)[C@@H](O)/C=N/NC(=O)CCCCC(=O)NO | inactive
12 | CN1CCN(C(=O)C[C@@H]2C=C[C@@H](NS(=O)(=O)c3cccc(F)c3)[C@@H](CO)O2)CC1 | inactive
13 | CC(C)NC(=O)N[C@@H]1C=C[C@@H](CC(=O)O)O[C@@H]1CO | inactive
14 | CCNC(=O)c1cc2c(c(-c3cccc(-c4cccc(F)c4)c3)n1)[C@@H](CCO)N([S@](=O)C(C)(C)C)C2 | inactive
15 | CCn1c(Cl)nc2c1c(=O)n(C)c(=O)n2C | inactive
16 | Cc1ccc(S(=O)(=O)Nc2ccc3c(c2)C(=O)N([C@@H](C)CO)C[C@@H](C)[C@H](CN(C)CC2CCCCC2)OCCCC[C@H](C)O3)cc1 | inactive
17 | Nc1ncnc2c1ncn2[C@H]1C[C@H](O)[C@@H](CO)O1 | inactive

Row | Structure (SMILES) | cytotoxicity call
18 | C=C1CCC=C(C)CCC2C1CC2(C)C.O (single isomer, unassigned; (-)) [(-)E-CARYOPHYLLENE hydrate ] | inactive
19 | C[C@@H]1CCCCO[C@H](CN(C)C(=O)Nc2cccc3ccccc23)[C@@H](C)CN([C@H](C)CO)C(=O)c2cc(NC(=O)CCC(F)(F)F)ccc2O1 | inactive
20 | C[C@@H]1CN([C@@H](C)CO)C(=O)c2cc(NC(=O)Nc3ccc(C(F)(F)F)cc3)ccc2O[C@H]1CN(C)Cc1ccc(Cl)c(Cl)c1 | inactive
21 | C[C@@H]1CCCCO[C@H](CN(C)Cc2ccc(Cl)c(Cl)c2)[C@@H](C)CN([C@H](C)CO)C(=O)c2cc(NC(=O)c3ccccc3)ccc2O1 | inactive
22 | COCC(=O)N(C)C[C@H]1Oc2cc(C#CC(C)(C)O)ccc2S(=O)(=O)N([C@@H](C)CO)C[C@H]1C | inactive
23 | C[C@@H]1CN([C@H](C)CO)C(=O)c2cccc(NC(=O)C3CCOCC3)c2O[C@@H]1CN(C)C(=O)NC1CCCCC1 | inactive
24 | C[C@H](CO)N1C[C@H](C)[C@@H](CN(C)CC2CC2)OCCCC[C@H](C)Oc2ccc(NC(=O)Nc3cccc4ccccc34)cc2C1=O | inactive
25 | C[C@H]1CN([C@@H](C)CO)C(=O)Cc2cc(NC(=O)Nc3ccccc3)ccc2O[C@H]1CN(C)Cc1ccc(-c2ccccc2)cc1 | inactive
26 | COc1ccc(S(=O)(=O)N(C)C[C@@H]2OCCCC[C@H](C)Oc3ccc(NC(=O)Nc4ccccc4)cc3C(=O)N([C@@H](C)CO)C[C@@H]2C)cc1 | inactive
27 | C[C@H]1CN([C@@H](C)CO)C(=O)Cc2cc(NS(=O)(=O)c3cccs3)ccc2O[C@@H]1CN(C)S(=O)(=O)c1cccs1 | inactive
28 | O=C(C[C@H]1C[C@@H]2c3cc(NC(=O)c4ccc5c(c4)OCO5)ccc3O[C@@H]2[C@@H](CO)O1)NCc1ccc(Oc2ccccc2)cc1 | inactive
29 | CCCC(=O)Nc1nc2[nH]c(C)cc(=O)n2n1 | inactive
30 | COc1ccc(CN(C)C[C@@H]2Oc3ccc(NC(=O)Nc4ccc(C(F)(F)F)cc4)cc3C(=O)N([C@H](C)CO)C[C@H]2C)cc1 | active
31 | C[C@@H]1CN([C@H](C)CO)C(=O)c2cc(NC(=O)Nc3ccc(C(F)(F)F)cc3)ccc2O[C@H]1CN(C)Cc1ccccc1 | active
32 | CC[C@H](C)[C@H]1O[C@]2(C=C[C@@H]1C)C[C@@H]1C[C@@H](C/C=C(\C)[C@@H](O[C@H]3C[C@H](OC)[C@@H](O[C@H]4C[C@H](OC)[C@@H](NC(C)=O)[C@H](C)O4)[C@H](C)O3)[C@@H](C)/C=C/C=C3\CO[C@@H]4[C@H](O)C(C)=C[C@@H](C(=O)O1)[C@]34O)O2 | active
33 | C=CCC[C@H](Cc1ccc(F)cc1)C(=O)OC[C@@H]1CCCN1C(=O)[C@@H](CC=C)CC(=O)N(CCO)Cc1ccccc1 | active
